Results reported in PubChem BioAssay (EPA / NIEHS).
Results filed as inconclusive are left out. Where a structure was tested more than once in an assay, its records may differ in their call. The source made the active and inactive calls. Rule for the calls: active = hit-call score of the fitted dose curve at least 0.9, where 1 is the maximum; inconclusive = response in the unintended direction; inactive = score below 0.9.

biological target: rat Androgen Receptor (AR), Ar (gene 24208) (UniProt P15207); test: NVS_NR_rAR: NovaScreen (NVS) Nuclear Receptor Binding Assay for rat Androgen Receptor (AR) (AID 2283366)
Sequence (P15207 whole entry, looked up): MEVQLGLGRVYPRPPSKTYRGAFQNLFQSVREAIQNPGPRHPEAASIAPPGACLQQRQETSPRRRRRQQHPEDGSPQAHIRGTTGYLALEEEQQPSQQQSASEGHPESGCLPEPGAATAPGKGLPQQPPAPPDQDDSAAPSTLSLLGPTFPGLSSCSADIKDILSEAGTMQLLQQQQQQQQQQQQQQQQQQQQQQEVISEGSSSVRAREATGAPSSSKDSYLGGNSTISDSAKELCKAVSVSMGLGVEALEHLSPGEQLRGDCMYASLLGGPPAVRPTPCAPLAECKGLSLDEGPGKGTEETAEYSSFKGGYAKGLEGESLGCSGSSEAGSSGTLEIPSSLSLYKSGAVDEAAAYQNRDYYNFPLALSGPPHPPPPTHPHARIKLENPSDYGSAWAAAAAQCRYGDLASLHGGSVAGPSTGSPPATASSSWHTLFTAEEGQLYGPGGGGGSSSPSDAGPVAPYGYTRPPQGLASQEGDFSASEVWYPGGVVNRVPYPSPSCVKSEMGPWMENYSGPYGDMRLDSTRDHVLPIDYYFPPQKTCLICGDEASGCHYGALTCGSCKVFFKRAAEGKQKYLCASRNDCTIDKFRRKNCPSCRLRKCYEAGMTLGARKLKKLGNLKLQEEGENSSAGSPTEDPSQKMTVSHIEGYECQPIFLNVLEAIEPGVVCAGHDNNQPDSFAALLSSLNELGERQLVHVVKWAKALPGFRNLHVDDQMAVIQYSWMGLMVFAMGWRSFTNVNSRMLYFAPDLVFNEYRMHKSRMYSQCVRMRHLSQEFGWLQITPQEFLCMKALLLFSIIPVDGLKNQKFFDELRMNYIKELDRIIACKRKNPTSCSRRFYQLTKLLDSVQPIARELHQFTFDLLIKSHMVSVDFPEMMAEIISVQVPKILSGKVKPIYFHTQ
Summary of the method: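 Cell-free radioligand binding on extracts of prostate from testosterone-pretreated rats, read by filter-based scintillation counting 18 h after dosing. Loss of bound signal fitted positively versus DMSO; primary screen in duplicate at 25 uM, actives followed up in concentration series.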

SMILES | AC50 | outcome
Cc1ccc(S(=O)(=O)Oc2ccc(N=Nc3ccc(-c4ccc(N=Nc5c(O)ccc6cc(S(=O)(=O)O)cc(S(=O)(=O)O)c56)c(C)c4)cc3C)cc2)cc1 | 0.463 µM (active) | –
Oc1c(Cl)cc(Cl)c(Cl)c1Cc1c(O)c(Cl)cc(Cl)c1Cl | 2.06 µM (active) | –
C=C(C)[C@H]1CC=C(C)C(=O)C1 | – | inactive
CCCCCCCCC=CCCCCCCCC1=NCCN1CCO | 7.33 µM (active) | –

biological target: guinea pig Sigma Receptor, Non-selective Binding, SIGMAR1 (gene 100135589) (UniProt Q60492); test: NVS_OR_gSIGMA_NonSelective: NovaScreen (NVS) Nuclear Receptor Binding Assay for guinea pig Sigma Receptor, Non-selective Binding (AID 2283367)
Sequence (Q60492 whole entry, looked up): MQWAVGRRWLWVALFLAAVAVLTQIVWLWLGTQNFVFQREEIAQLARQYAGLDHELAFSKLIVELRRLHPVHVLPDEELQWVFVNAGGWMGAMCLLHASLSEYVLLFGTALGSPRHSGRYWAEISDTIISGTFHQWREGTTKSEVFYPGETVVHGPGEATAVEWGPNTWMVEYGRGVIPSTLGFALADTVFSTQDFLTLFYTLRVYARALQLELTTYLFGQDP
Summary of the method: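 gp brain membr., radioligand displacement, 1 h, filtration + scint. counting; DMSO = baseline; 25 uM x2 primary, conc.-response confirm.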

SMILES | AC50 | outcome
C1=CC2C3C=CC(C3)C2C1 (stereo not given) | 13 µM (active) | –
CN(c1nccc(=O)[nH]1)C1CCN(c2nc3ccccc3n2Cc2ccc(F)cc2)CC1 | 0.976 µM (active) | –
c1ccc2[nH]cnc2c1 | – | inactive
CCOCCOCCOCC | 4.87 µM (active) | –
CC(C=O)Cc1ccc(C(C)(C)C)cc1 (stereo not given) | 2.97 µM (active) | –
COc1ccc(CCN2CCC(Nc3nc4ccccc4n3Cc3ccc(F)cc3)CC2)cc1 | 1.24 µM (active) | –

system: guinea pig Dopamine Transporter (DAT), gene 100714898; test: NVS_TR_gDAT: NovaScreen (NVS) Transporter Assay for guinea pig Dopamine Transporter (DAT) (AID 2283369);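 note: active compounds lower bound radioligand signal relative to DMSO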
Summary of the method: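 Cell-free striatal membrane prep (guinea pig), 2 h exposure, filtration + scintillation readout of radioligand binding. Single-point 25 uM duplicate; actives rerun singleton, top conc 50 uM.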

SMILES | outcome | AC50
ClC(c1ccccc1)(c1ccccc1)c1ccccc1 | inactive | –
CN(c1nccc(=O)[nH]1)C1CCN(c2nc3ccccc3n2Cc2ccc(F)cc2)CC1 | – | 1.76 µM (active)
CN(C)C(=S)SC(=S)N(C)C | – | 6.19 µM (active)
O=C1OC[C@H](Cc2cccc(O)c2)[C@H]1Cc1cccc(O)c1 | – | 0.771 µM (active)
CCN(CCC#N)c1ccc(N=Nc2ccc([N+](=O)[O-])cc2)cc1 | inactive | –
COc1ccc(CCN2CCC(Nc3nc4ccccc4n3Cc3ccc(F)cc3)CC2)cc1 | – | 4.41 µM (active)
CC(C)(C)CC(C)(C)c1ccc(OCCOCC[N+](C)(C)Cc2ccccc2)cc1 | – | 1.75 µM (active)

biological target: Peroxisome proliferator-activated receptor gamma (Homo sapiens) (UniProt P37231); test: NVS_NR_hPPARg: NovaScreen (NVS) Nuclear Receptor Binding Assay for human Peroxisome Proliferator-activated Receptor gamma (PPARg) (AID 2283370)
Sequence (P37231 whole entry, looked up): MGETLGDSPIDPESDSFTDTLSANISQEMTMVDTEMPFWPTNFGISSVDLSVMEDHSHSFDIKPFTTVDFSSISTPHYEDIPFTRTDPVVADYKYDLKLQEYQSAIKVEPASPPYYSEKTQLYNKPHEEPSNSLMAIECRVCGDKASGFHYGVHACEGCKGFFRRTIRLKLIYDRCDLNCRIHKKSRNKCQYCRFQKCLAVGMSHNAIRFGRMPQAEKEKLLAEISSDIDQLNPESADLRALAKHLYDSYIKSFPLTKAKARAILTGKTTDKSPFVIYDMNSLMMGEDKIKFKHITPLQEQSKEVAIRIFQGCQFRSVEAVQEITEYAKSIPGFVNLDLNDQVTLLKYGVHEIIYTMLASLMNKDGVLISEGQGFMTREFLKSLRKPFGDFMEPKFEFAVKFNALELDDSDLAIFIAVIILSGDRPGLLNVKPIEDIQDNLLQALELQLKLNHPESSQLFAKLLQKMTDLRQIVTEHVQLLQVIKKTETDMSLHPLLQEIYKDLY
Summary of the method: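 FP read-out, 2 h post-dose, cell-free extracted receptor protein. Signal loss vs DMSO negative control = binding activity. Single-conc duplicate HTS at 25 uM; concentration-response follow-up for actives.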

SMILES | outcome | AC50
COc1ccc(N=Nc2cc(C)c(N=Nc3ccc(S(=O)(=O)O)cc3)cc2OC)cc1 | inactive | –
O=CCc1ccccc1 | inactive | –
CCc1cc(Cc2cc(CC)cc(C(C)(C)C)c2O)c(O)c(C(C)(C)C)c1 | inactive | –
C1=CC2C3C=CC(C3)C2C1 (stereo not given) | – | 2.39 µM (active)
CCC(=O)O[C@@H]1C[C@H]2CC[C@]1(C)C2(C)C | inactive | –
CCCCCCCCCCCC(=O)OCC(O)CO (stereo not given) | inactive | –
C=C1CC[C@H](O)C/C1=C/C=C1\CCC[C@]2(C)[C@@H]([C@H](C)/C=C/[C@H](C)C(C)C)CC[C@@H]12 | inactive | –
CCOc1ccc(N=Nc2ccc(C=Cc3ccc(N=Nc4ccc(OCC)cc4)cc3S(=O)(=O)O)c(S(=O)(=O)O)c2)cc1 | inactive | –
Cc1ccc(S(=O)(=O)Oc2ccc(N=Nc3ccc(-c4ccc(N=Nc5c(O)ccc6cc(S(=O)(=O)O)cc(S(=O)(=O)O)c56)c(C)c4)cc3C)cc2)cc1 | inactive | –
CCc1cc(C(C)(C)C)c(O)c(C(C)(C)C)c1 | inactive | –
CC(C)C[C@H](NC(=O)OCC1c2ccccc2-c2ccccc21)C(=O)O | – | 46.6 µM (active)
CCOC(=O)c1ccc(N)cc1 | – | 41.6 µM (active)
Nc1ccccc1[N+](=O)[O-] | inactive | –
Oc1ccc2cc(SSc3ccc4cc(O)ccc4c3)ccc2c1 | inactive | –
CC(=O)O[C@H]1C[C@@H]2CC[C@@]1(C)C2(C)C | inactive | –
C[C@H]1O[C@@H](O[C@H]2[C@@H](O)C[C@H](O[C@H]3[C@@H](O)C[C@H](O[C@H]4CC[C@@]5(C)[C@H](CC[C@@H]6[C@@H]5C[C@@H](O)[C@]5(C)[C@@H](C7=CC(=O)OC7)CC[C@]65O)C4)O[C@@H]3C)O[C@@H]2C)C[C@H](O)[C@@H]1O | inactive | –
C=C1C[C@]23C[C@@]1(O)CC[C@H]2[C@@]12C=C[C@H](O)[C@@](C)(C(=O)O1)[C@H]2[C@@H]3C(=O)O | inactive | –
CC(C)NCC(O)COc1ccc(CC(N)=O)cc1 (stereo not given) | inactive | –
CCCC(=O)OC(C)(C)Cc1ccccc1 | – | 13.4 µM (active)
CCCCCCCCc1ccc(S(=O)(=O)O)cc1 | inactive | 4.22 µM (active)
C=C[Si]1(C)O[Si](C)(C=C)O[Si](C)(C=C)O[Si](C)(C=C)O1 (stereo not given) | inactive | –

biological target: human Dopamine Transporter (DAT), SLC6A3 (gene 6531) (UniProt Q01959); test: NVS_TR_hDAT: NovaScreen (NVS) Transporter Assay for human Dopamine Transporter (DAT) (AID 2283374);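 note: activity means loss of bound radioligand signal relative to DMSO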
Sequence (Q01959 whole entry, looked up): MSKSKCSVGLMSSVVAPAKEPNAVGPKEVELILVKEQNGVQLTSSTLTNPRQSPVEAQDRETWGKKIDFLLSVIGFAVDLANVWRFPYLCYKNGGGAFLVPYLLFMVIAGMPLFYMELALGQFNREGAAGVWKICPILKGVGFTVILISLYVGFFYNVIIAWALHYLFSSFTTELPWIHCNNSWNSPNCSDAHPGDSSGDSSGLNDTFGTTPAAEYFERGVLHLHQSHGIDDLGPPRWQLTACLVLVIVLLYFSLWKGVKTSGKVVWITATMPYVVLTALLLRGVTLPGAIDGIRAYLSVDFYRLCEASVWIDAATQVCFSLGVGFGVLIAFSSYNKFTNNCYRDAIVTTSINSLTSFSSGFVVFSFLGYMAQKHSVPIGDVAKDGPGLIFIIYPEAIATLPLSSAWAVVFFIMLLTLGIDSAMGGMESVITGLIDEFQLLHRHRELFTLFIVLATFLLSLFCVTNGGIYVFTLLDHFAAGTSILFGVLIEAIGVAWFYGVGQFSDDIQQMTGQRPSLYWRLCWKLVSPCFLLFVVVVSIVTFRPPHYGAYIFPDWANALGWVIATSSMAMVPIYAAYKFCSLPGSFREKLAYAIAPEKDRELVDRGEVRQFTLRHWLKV
Summary of the method: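 Test chemicals were first screened in duplicate at 25 uM, with actives retested as concentration series. Displacement of a specific radioligand from cell-free human dopamine transporter was measured after 1 h by filtration and scintillation counting.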

SMILES | outcome | AC50
ClC(c1ccccc1)(c1ccccc1)c1ccccc1 | inactive | –
CN(c1nccc(=O)[nH]1)C1CCN(c2nc3ccccc3n2Cc2ccc(F)cc2)CC1 | – | 11.5 µM (active)
O=C1OC[C@H](Cc2cccc(O)c2)[C@H]1Cc1cccc(O)c1 | – | 0.0517 µM (active)
COc1ccc(CCN2CCC(Nc3nc4ccccc4n3Cc3ccc(F)cc3)CC2)cc1 | – | 3.89 µM (active)

biological target: human Norepinephrine Transporter (NET), SLC6A2 (gene 6530) (UniProt P23975); test: NVS_TR_hNET: NovaScreen (NVS) Transporter Assay for human Norepinephrine Transporter (NET) (AID 2283377);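 note: cell-free membrane protein extracted from CHO cells expressing human NET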;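 for AC50: displacement of radioligand from human NET seen as loss of scintillation signal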
Sequence (P23975 whole entry, looked up): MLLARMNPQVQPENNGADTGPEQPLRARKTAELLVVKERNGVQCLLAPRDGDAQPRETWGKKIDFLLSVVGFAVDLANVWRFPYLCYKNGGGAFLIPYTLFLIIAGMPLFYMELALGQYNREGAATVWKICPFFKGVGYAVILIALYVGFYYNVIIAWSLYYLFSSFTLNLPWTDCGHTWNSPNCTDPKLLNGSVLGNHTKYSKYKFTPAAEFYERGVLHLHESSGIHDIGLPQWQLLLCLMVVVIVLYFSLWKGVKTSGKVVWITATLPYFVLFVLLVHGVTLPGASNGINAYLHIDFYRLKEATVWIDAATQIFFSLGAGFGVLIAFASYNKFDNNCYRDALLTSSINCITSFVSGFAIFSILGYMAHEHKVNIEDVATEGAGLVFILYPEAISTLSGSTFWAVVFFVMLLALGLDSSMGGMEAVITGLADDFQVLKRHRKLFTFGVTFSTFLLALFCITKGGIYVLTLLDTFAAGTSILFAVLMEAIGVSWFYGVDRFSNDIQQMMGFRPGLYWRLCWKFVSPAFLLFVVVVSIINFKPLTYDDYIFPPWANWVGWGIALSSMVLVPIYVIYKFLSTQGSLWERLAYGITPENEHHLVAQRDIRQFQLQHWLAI
Summary of the method: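 Scintillation counts of filter-retained radioligand served as the readout, taken 1 h post-dosing in a cell-free CHO-derived system. Test chemicals ran first at 25 uM in duplicate; confirmed hits were retested across concentrations.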

SMILES | outcome | AC50
CN(c1nccc(=O)[nH]1)C1CCN(c2nc3ccccc3n2Cc2ccc(F)cc2)CC1 | inactive | –
CCN(CCC#N)c1ccc(N=Nc2ccc([N+](=O)[O-])cc2)cc1 | inactive | –
COc1ccc(CCN2CCC(Nc3nc4ccccc4n3Cc3ccc(F)cc3)CC2)cc1 | – | 2.52 µM (active)

biological target: Agonist Androgen Response Element (ARE), AR (gene 367) (UniProt P10275); test: OT_AR_ARELUC_AG_1440: Odyssey Thera (OT) 24-hour CHO-K1 Luciferase Assay for Agonist Androgen Response Element (ARE) (AID 2283379)
Sequence (P10275 whole entry, looked up): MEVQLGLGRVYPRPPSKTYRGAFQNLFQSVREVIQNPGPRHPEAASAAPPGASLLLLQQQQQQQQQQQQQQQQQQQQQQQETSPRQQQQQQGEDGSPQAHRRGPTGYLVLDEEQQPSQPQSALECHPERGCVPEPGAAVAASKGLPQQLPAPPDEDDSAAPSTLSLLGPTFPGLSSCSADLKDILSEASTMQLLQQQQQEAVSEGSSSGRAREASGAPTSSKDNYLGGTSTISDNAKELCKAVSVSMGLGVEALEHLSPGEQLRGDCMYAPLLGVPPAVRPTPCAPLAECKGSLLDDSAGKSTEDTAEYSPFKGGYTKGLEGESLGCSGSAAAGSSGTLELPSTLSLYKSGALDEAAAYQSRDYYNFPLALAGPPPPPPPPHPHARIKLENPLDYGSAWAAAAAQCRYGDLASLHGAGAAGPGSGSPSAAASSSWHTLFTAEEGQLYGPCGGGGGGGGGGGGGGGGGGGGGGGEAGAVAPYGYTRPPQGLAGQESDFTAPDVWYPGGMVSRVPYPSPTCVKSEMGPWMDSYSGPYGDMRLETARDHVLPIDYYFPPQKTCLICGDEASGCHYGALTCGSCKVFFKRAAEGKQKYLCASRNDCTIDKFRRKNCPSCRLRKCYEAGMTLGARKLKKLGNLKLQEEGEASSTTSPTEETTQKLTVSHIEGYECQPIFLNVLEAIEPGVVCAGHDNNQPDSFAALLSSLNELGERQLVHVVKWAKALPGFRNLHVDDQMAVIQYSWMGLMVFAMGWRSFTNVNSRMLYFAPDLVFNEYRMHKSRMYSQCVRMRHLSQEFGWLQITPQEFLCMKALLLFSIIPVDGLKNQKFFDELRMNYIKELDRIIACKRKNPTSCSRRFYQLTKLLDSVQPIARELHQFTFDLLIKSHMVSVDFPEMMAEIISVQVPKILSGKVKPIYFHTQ
Summary of the method: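 Agonist mode, 24 h exposure in CHO-K1 ARE-luciferase cells; values reflect luminescence induction over vehicle.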

SMILES | outcome | AC50
CCc1cc(Cc2cc(CC)cc(C(C)(C)C)c2O)c(O)c(C(C)(C)C)c1 | inactive | –
CC(=O)O[C@H]1C[C@@H]2CC[C@@]1(C)C2(C)C | – | 31.8 µM (active)
C[C@H]1O[C@@H](O[C@H]2[C@@H](O)C[C@H](O[C@H]3[C@@H](O)C[C@H](O[C@H]4CC[C@@]5(C)[C@H](CC[C@@H]6[C@@H]5C[C@@H](O)[C@]5(C)[C@@H](C7=CC(=O)OC7)CC[C@]65O)C4)O[C@@H]3C)O[C@@H]2C)C[C@H](O)[C@@H]1O | inactive | –
CCCCCCCCC=CCCCCCCCC1=NCCN1CCO | inactive | –
